# Experimental data published in the OligoGym collection.
# Molecular target: UNC5D
# Assay: pooled miR-30 sensor sort-seq; sequence = guide strand
# Conditions: shRNA
# Note: reference of the scale not given here.
row,Sequence,sensor-assay potency score (higher = more potent)
1,TTGACAATAATCTTGTCTCATC,-0.801
2,TTAGTCTACCAGGACATCTTGT,-0.288
3,TTAGAAAAAACAACTTTCCGTA,0.101
4,TAGATCAACACGTGTCTCCTAG,1.06
5,TTGTCCTACATCATAAGCCTTT,-0.645
6,TTAAAATGTATCAAACATCTAA,0.16
7,TTTGTGATGACACAGTACCCAC,-1.26
8,TAAATTAACTTTATGATGCTAC,-0.135
9,TACATTTCTATAGAAATCCTAT,-0.569
10,TAACCAACCTCTAAGTAGCTGA,0.224

# Molecular target: UPK1A
# Assay: as above
# Conditions: shRNA
row,Sequence,sensor-assay potency score (higher = more potent)
1,TAGCTGTCGATGGCGTGGCCGA,-1.49
2,TAGGACGTGATGCAGGAGGCGC,-1.09
3,TTGGTGAACAGGTAGTCCATGT,-0.409
4,TAGCAGGCCCACCACAACTGGA,-1.8
5,TACTGGTCGGCTGTCACCCATA,-1.44
6,TAGAAGGTCAGCATCTGCTTGG,-0.08
7,TATGGTCTCAGCAAACAGGGAC,-0.387
8,TCTTGCTCAATCATGACGCGGT,0.151
9,TACGTGAGGACCATGGACCGGC,0.148
10,TTGGACACCATGTAGTCACGGT,0.419
11,ATGGCTATCAGCATGACCGGGA,-0.114

# Molecular target: UQCRQ
# Assay: as above
# Conditions: shRNA
row,Sequence,sensor-assay potency score (higher = more potent)
1,ATAAAACACTACAAACTGCGGC,0.284
2,TGTAGCTGATCACATGCCGCAT,-0.74
3,TGCTCGAACGGTGACAAGCTGT,-0.735
4,TGGATCTCTCGAACTCTTCAGT,-0.739
5,TCGAACGGTGACAAGCTGTAGC,-0.337
6,AACGGTGACAAGCTGTAGCTGA,0.0218
7,TCGAACTCTTCAGTCCCCCATG,-1.13
8,TATTGTGTCTTTGAGACACTAC,-0.42
9,TTCTTCCTCTTGGATCTCTCGA,-0.853
10,TCCTTTAGTGAAGACGTGCGGA,-0.407
11,TAAAACACTACAAACTGCGGCA,0.151

# Molecular target: USO1
# Assay: as above
# Conditions: shRNA
row,Sequence,sensor-assay potency score (higher = more potent)
1,TATATTATATAGTATGTCCAAA,-1.01
2,TACACGAACAAGCTGTAGCATT,-0.757
3,TTATCATTGAAATAAATCGAAA,-1.61
4,TATGATATAATCTCTATTGTTC,-0.231
5,TTTCTGATCTTGATCGGCCAAG,-1.48
6,TACCAATACACGAACAAGCTGT,0.107
7,TTTTAATGTAGAAACCTGCTGC,0.733
8,TAAAATAATTTGTTGCACCTGA,0.172
